Results on 16 molecules are retold here after PubChem BioAssay (Tox21).

Experiment [1] in a line: qHTS assay to test for compound auto fluorescence at 535 nm (green) in HEK293 cells (AID 720680).
The nature of experiment [2]: qHTS assay to test for compound auto fluorescence at 460 nm (blue) in HEK293 cell free culture (AID 720681). The procedure, abridged:
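Test compounds were pinned into cell-free culture medium (DMEM with 10% FBS) and fluorescence was read directly at Ex/Em 405/460 nm. Signals were expressed as fluorescence equivalents of triamterene, with DMSO vehicle as control.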
A general note: qHTS replaces the single test concentration by a dilution series.

Experiment [3] is described as follows: qHTS assay to test for compound auto fluorescence at 535 nm (green) in HEK293 cell free culture (AID 720682). The essentials:
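Fluorescein serves as the green reference fluorophore; each compound's intrinsic emission at 535 nm (excitation 485 nm) is reported as an equivalent amount of that dye, measured in serum-containing DMEM without cells.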

A short description of experiment [4]: qHTS assay to test for compound auto fluorescence at 590 nm (red) in HEK293 cell free culture (AID 720683). The procedure, abridged: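 Tox21 10K library compounds were pinned into cell-free DMEM with 10% FBS and fluorescence was read at excitation 540 nm. Activity is expressed as Rose Bengal sodium equivalency.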
Experiment [5] can be described thus: qHTS assay to test for compound auto fluorescence at 590 nm (red) in HepG2 cell free culture (AID 720684). The essentials: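 Red fluorescence (540 nm excitation, 590 nm emission) was measured after compound transfer into cell-free MEM supplemented with 10% FBS. Values are equivalencies against Rose Bengal sodium.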
A short description of experiment [6]: qHTS assay to test for compound auto fluorescence at 460 nm (blue) in HepG2 cell free culture (AID 720685). The essentials:
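Compound (23 nL) or DMSO pinned into cell-free MEM with 10% FBS; blue fluorescence read at 405/460 nm excitation/emission, expressed as auto-fluorescence equivalency to triamterene.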

A short description of experiment [7]: qHTS assay to test for compound auto fluorescence at 535 nm (green) in HepG2 cell free culture (AID 720686).
Experiment [8] is described as follows: qHTS assay to test for compound auto fluorescence at 460 nm (blue) in HepG2 cells (AID 720687). The procedure, abridged: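 Cells (2,000/well in MEM with 10% FBS) attached overnight at 37 C, then were exposed to compound or DMSO for 1 hr at 37 C, 5% CO2. Fluorescence read at Ex/Em 405/460 nm, expressed as triamterene-equivalent signal.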
The nature of experiment [9]: qHTS assay for identifying genotoxic compounds that show differential cytotoxicity against isogenic chicken DT40 cell lines with known DNA damage response pathways - wild type cell line (AID 743012). Note: nearly all actives have a fitted effect of over 60% in size. Note: potency is the fitted concentration of half-maximal effect. The essentials: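 Using parental DT40 (300 cells/well), compounds delivered in DMSO incubate 40 h at 37 C/5% CO2. CellTiter-Glo reagent then stands 30 min at room temperature, and luminescence gives cell viability.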

Experiment [10] can be described thus: qHTS assay for identifying genotoxic compounds that show differential cytotoxicity against isogenic chicken DT40 cell lines with known DNA damage response pathways - Rev3 mutant cell line (AID 743014). Note: nearly all actives have a fitted effect of over 55% in size. Note: potency is the fitted concentration of half-maximal effect.
Experiment [11] is described as follows: qHTS assay for identifying genotoxic compounds that show differential cytotoxicity against isogenic chicken DT40 cell lines with known DNA damage response pathways - Rad54/Ku70 mutant cell line (AID 743015). Note: nearly all actives have a fitted effect of over 60% in size. Note: potency is the fitted concentration of half-maximal effect.
Experiment [12] in a line: qHTS assay to identify small molecule antagonists of the androgen receptor (AR) signaling pathway - cell viability counter screen (AID 743033; note: nearly all actives have a fitted effect of over 45% in size; note: potency is the fitted concentration of half-maximal effect).
Experiment [13] in a line: qHTS assay to identify small molecule antagonists of the glucocorticoid receptor (GR) signaling pathway - cell viability counter screen (AID 720693). Note: nearly all actives have a fitted effect of over 55% in size. Note: potency is the fitted concentration of half-maximal effect.
A short description of experiment [14]: qHTS assay to identify small molecule antagonists of the androgen receptor (AR) signaling pathway using the MDA cell line - cell viability counter screen (AID 743041; note: nearly all actives have a fitted effect of over 45% in size; note: potency is the fitted concentration of half-maximal effect). The procedure, abridged:
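MDA-kb2 AR-luc human breast carcinoma cells (MMTV-luciferase, AR/GR responsive) were treated with compounds plus R1881 agonist for 16 h at 37 °C. Viability was read as CellTiter-Fluor fluorescence in the same wells as the reporter assay.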

Experiment [15] has as its target Androgen receptor (Homo sapiens) (UniProt P10275). The experiment in a line: qHTS assay to identify small molecule antagonists of the androgen receptor (AR) signaling pathway (AID 743035; active = well fitted inhibition curve with a large enough effect in the signal ratio in the repeat runs, not every such curve was filed as active; the % refers to the signal ratio; note: potency is the fitted concentration of half-maximal effect). The essentials: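 Using qHTS, AR-UAS-bla GripTite HEK293 cells received compound, then R1881, and were cultured 16 h at 37C/5% CO2 before a 2 h room-temperature LiveBLAzer B/G FRET substrate step and fluorescence measurement.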

For experiment [16] the target is unchanged. Put plainly: qHTS assay to identify small molecule agonists of the androgen receptor (AR) signaling pathway (AID 743036; active = well fitted activation curve with a large enough effect in the signal ratio in the repeat runs, with a control signal flat, not every such curve was filed as active; the % refers to the signal ratio). The essentials:
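Fluorescence from a beta-lactamase FRET substrate served as read-out in AR-UAS-bla GripTite HEK293 cells. Cells were treated with DMSO-dissolved compounds for 16 h at 37C, then with LiveBLAzer B/G substrate for 2 h at room temperature.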

Experiment [17] has the same target. Put plainly: qHTS assay to identify small molecule agonists of the androgen receptor (AR) signaling pathway using the MDA cell line (AID 743040; note: nearly all actives have a fitted effect of over 20% in size). The essentials: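 MDA-kb2 breast carcinoma cells stably carrying an MMTV-driven luciferase reporter (AR- and GR-responsive) were seeded and held 5 h at 37C, 0% CO2, then exposed to compounds in DMSO for 16 h. Luminescence was read 30 min after ONE-Glo addition.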

The target is the same in experiment [18]. Put plainly: qHTS assay to identify small molecule antagonists of the androgen receptor (AR) signaling pathway using the MDA cell line (AID 743042; note: nearly all actives have a fitted effect of over 55% in size; note: potency is the fitted concentration of half-maximal effect). The procedure, abridged:
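MDA-kb2 cells (human breast carcinoma, stably carrying an MMTV-luciferase reporter responsive to AR and GR) were plated at 3,000 cells/well and preincubated 5 hr at 37C, then given compound plus R1881 agonist for 16 h. ONE-Glo luminescence was read.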

“And” between values parts separate entries of the source, which are not always exact repeats. Equal entries are not always repeated. Records with an inconclusive call do not appear. More than one record can exist for a structure, and the calls need not agree. The source made the active and inactive calls. Unless noted, calls come from the whole dose curve; as a rule, active = well fitted curve in the direction sought with a large enough effect in the repeat runs; inconclusive = weak or mixed curves; inactive = no such curve, though single readings can be large; an effect the other way counts as inactive or inconclusive.
% is set by controls: 0 for no effect and ±100 for the full control effect.

Sequence of Androgen receptor (Homo sapiens) (P10275 whole entry, looked up): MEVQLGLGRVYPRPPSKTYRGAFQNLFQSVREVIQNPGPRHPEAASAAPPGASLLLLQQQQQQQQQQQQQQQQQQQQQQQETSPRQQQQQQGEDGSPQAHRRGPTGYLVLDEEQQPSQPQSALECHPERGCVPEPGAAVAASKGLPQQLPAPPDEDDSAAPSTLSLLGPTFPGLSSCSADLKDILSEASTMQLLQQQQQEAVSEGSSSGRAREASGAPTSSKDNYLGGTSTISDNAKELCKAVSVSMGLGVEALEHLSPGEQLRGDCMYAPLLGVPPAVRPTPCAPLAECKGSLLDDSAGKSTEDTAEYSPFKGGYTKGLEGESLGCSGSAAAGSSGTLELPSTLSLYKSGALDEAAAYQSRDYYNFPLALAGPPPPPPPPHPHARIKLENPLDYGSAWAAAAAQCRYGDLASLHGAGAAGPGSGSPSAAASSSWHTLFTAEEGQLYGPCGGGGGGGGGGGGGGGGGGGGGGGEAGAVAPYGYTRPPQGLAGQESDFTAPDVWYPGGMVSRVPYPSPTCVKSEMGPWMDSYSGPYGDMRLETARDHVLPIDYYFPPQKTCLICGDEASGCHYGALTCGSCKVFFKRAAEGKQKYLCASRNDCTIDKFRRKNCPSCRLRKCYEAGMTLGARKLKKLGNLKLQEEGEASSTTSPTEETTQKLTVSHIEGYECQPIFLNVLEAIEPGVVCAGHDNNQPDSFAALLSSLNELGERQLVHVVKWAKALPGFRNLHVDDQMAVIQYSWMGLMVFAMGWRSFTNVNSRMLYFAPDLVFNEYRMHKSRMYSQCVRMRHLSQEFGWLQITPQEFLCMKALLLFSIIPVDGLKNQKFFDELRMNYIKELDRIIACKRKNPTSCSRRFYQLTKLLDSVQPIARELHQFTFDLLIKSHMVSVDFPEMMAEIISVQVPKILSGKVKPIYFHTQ

Take `CC(=O)[O][Sn]([c]1ccccc1)([c]1ccccc1)[c]1ccccc1`: the molecule was called inactive in experiment [1], in experiment [3], in [4] and in experiment [5]. Moreover, the Potency entry in [2], in experiment [6], in [7] and in experiment [8] was “inactive” each time. Further, the Potency in experiment [9] is 122 nM (active); in [10], 172 nM (active); in experiment [11], 172 nM (active); in experiment [12], 0.245 µM (active).

Take `COC(=O)c1ccccc1S(=O)(=O)NC(=O)Nc1nc(C)nc(OC)n1`: the outcome in [1], in experiment [3], in [4] and in experiment [5] was inactive. In addition, the Potency entry in [2], in experiment [6], in experiment [7], in experiment [8], in [13] and in experiment [9] was “inactive” throughout. In addition, the Potency result in [10], in experiment [12] and in experiment [14] was “inactive” in each case.

Take `BrCC(Br)(Br)Br`: the call in experiment [1], in [3], in [4], in experiment [5], in experiment [16] and in experiment [17] was inactive. The Potency result in experiment [2], in [6], in experiment [7], in experiment [8], in experiment [13] and in experiment [12] was “inactive” in each case. Also, the Potency result in experiment [15], in experiment [14] and in experiment [18] was “inactive” throughout.

With `CCCCn1cc[n+](C)c1.[Cl][Fe-]([Cl])([Cl])[Cl]`, the molecule was classed as inactive in experiment [1], in experiment [3], in experiment [4] and in experiment [5]. Also, the Potency entry in [2], in [6], in experiment [7], in experiment [8], in [13] and in experiment [9] was “inactive” in each case. Also, the Potency entry in [10], in [12] and in experiment [14] was “inactive” in each case.

Regarding `Oc1ccc([C@H]2CNCc3c2ccc(O)c3O)cc1O`, the result in experiment [1], in experiment [3], in experiment [4] and in [5] was inactive. Further, the Potency result in [2], in experiment [6], in experiment [7], in [8], in experiment [13] and in experiment [12] was “inactive” throughout. Besides, the Potency entry in experiment [14] is “inactive”.

On to `N#Cc1sc2c(=O)c3ccccc3c(=O)c=2sc1C#N`, for which the result in [1], in experiment [3], in experiment [4], in [5] and in experiment [17] was inactive. Besides, the Potency result in experiment [2], in experiment [6], in experiment [7] and in [8] was “inactive” in each case. Moreover, the Potency in experiment [13] was 0.49 µM (active); in experiment [9], 1370 nM (active); in experiment [10], 433 nM (active); in [12], 13.8 µM (active); in experiment [15] it was 9.77 µM (active); in [14], 1.37 µM (active). In [18], the Potency is 0.306 µM (active).

Turning to `OCC(Br)CBr` (centres undefined), the result in [1], in [3], in [4] and in experiment [5] was inactive. Further, the Potency entry in [2], in experiment [6], in experiment [7], in experiment [8], in experiment [13] and in experiment [9] was “inactive” in each case. Further, the Potency result in experiment [10] and in [12] was “inactive” each time.

As to `CC(=O)[O-].CC(=O)[O-].CC(=O)[O-].[Sb+3]`, the fluorescence, % of fluorescein in [1] is 0.0079% [at 3.72 µM] (inactive). Further, the fluorescence, % of fluorescent control in [2] is -0.0273% [at 3.72 µM] (inactive); in experiment [4], -0.102% [at 3.72 µM] (inactive); in experiment [6] it was -0.11% [at 3.72 µM] (inactive); in [8] it was 0.0192% [at 3.72 µM] (inactive). Moreover, in [3], the activity change is -0.0203% [at 3.72 µM] (inactive). Besides, the fluorescence, % of Rose Bengal in experiment [5] is 0.0344% [at 3.72 µM] (inactive). Also, the fluorescence, % of fluorescein control in [7] is 0.0057% [at 3.72 µM] (inactive). In addition, the results for the viability change, negative = cytotoxic in experiment [13] and in experiment [14] were -0.477% [at 7.04 µM] (inactive) and -11.1% [at 8.47 µM] (inactive), respectively. In addition, the activity change, negative = cytotoxicity is -1.26% [at 8.52 µM] (inactive) in experiment [9] and -2.21% [at 7.04 µM] (inactive) in experiment [12]. Also, the activity, negative = cytotoxicity in experiment [10] was 0.291% [at 8.53 µM] (inactive).

`CNC(=O)Oc1cc(C)cc(C(C)C)c1`: the outcome in experiment [1], in experiment [3], in experiment [4] and in [5] was inactive. The Potency result in experiment [2], in experiment [6], in experiment [7], in experiment [8], in experiment [13] and in experiment [11] was “inactive” each time. In addition, the Potency entry in [12] and in experiment [14] was “inactive” in each case.

Regarding `COP(=O)(OC)Oc1ccc([N+](=O)[O-])cc1`, the call in experiment [1], in experiment [3], in experiment [4] and in experiment [5] was inactive. Also, the Potency entry in [2], in [6], in [7], in experiment [8], in experiment [13] and in experiment [11] was “inactive” each time. The Potency in experiment [10] is 61100 nM (active).

Take `Oc1cc(Cl)c(Cl)c(Cl)c1Cl`: the outcome in [1], in [3], in experiment [4], in experiment [5] and in experiment [17] was inactive. Besides, the Potency result in experiment [2], in [6], in experiment [7] and in [8] was “inactive” throughout. Moreover, the results for the Potency in [13], in experiment [12] and in [18] were 21.4 µM (active), 53.7 µM (active) and 59.7 µM (active), respectively.

With `CCCCCCCCCCCCCCn1cc[n+](C)c1`, the molecule was called inactive in [1], in [3], in experiment [4] and in [5]. For the same molecule, the Potency result in experiment [2], in experiment [6], in experiment [7] and in experiment [8] was “inactive” each time. For the same molecule, the Potency in experiment [9] is 217 nM (active) and 241 nM (active) and inactive; in [10], 109 nM (active) and 152 nM (active) and inactive; in [11], 122 nM (active) and 135 nM (active) and inactive; in experiment [12], 6.93 µM (active) and 24.3 µM (active) and inactive.

On to `O=C(N[C@@H]1N=C(c2ccccc2F)c2cccc3c2N(CC3)C1=O)c1cc2ccccc2[nH]1`, for which the molecule was called inactive in experiment [1], in experiment [3], in [4] and in experiment [5]. Further, the Potency entry in experiment [2], in [6], in experiment [7], in experiment [8], in experiment [13] and in experiment [10] was “inactive” throughout. Besides, the Potency entry in experiment [12] and in experiment [14] was “inactive” each time.

For the molecule `CCC(C)Br` (centres undefined), the result in [1], in experiment [3], in [4] and in experiment [5] was inactive. The Potency entry in [2], in [6], in [7], in experiment [8], in [9] and in experiment [10] was “inactive” throughout. Besides, the Potency result in [11] and in [14] was “inactive” throughout.

For `[C-]1=CC=CC1.[Cl][Zr+2][Cl].c1cc[cH-]c1`, the molecule was called inactive in experiment [1], in experiment [3], in experiment [4] and in experiment [5]. For the same molecule, the Potency entry in experiment [7], in experiment [13], in experiment [9], in [10], in experiment [11] and in [12] was “inactive” in each case.

Turning to `[Cl-].[Cl-].[Sn+2]`, the outcome in experiment [1], in experiment [3], in experiment [4] and in experiment [5] was inactive. For the same molecule, the Potency result in [2], in [6], in experiment [7], in experiment [8], in experiment [9] and in experiment [10] was “inactive” in each case. Further, the Potency entry in experiment [11], in [12] and in experiment [14] was “inactive” throughout.
